Screens (PubChem BioAssay)
In the library only some 3.7% were active in any assay of this set; here they are far more common.
FMDV antiviral = blocks foot and mouth disease virus; FMDV antiviral cell-based qHTS; Potency, µM (titrated, usually from 57.9 µM), for the others: at the highest dose activity change, negative = inhibition, hits mostly inhibitors; actives 1.2% (n = 410,000); AID 1159524; calls by dose curve; tested in HEK293T cells; note: read-out not given here; nearly all actives have a fitted effect of over 45% in size
TbPYK inhibitor = blocks Trypanosoma brucei pyruvate kinase | actives 0.12% (n = 410,000) | AID 624173 | TbPYK enzyme, Kinase-Glo Plus ATP luminescence, 45 min | Potency, µM (highest dose often 76.8 µM), for the others: top-dose activity, negative = inhibition, usual class: inhibitors | Q57TT1; note: nearly all actives have a fitted effect of over 50% in size
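ADP (130 uM final) triggers the TbPYK reaction after compound addition; incubation is 45 min at room temperature. Kinase-Glo Plus is then added and luminescence imaged. Normalized data are fitted to concentration-effect curves.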
Sm TGR inh = inhibitors of Schistosoma mansoni thioredoxin glutathione reductase | actives 3% (n = 360,000) | purified TGR, DTNB reduction, TNB absorbance 405 nm | Q962Y6 | Potency, µM (highest dose often 114 µM), inactives show at the highest dose activity change, negative = inhibition, actives largely listed as inhibitors | AID 485364; note: nearly all actives have a fitted effect of over 60% in size
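Kinetic colorimetric format: TGR-catalysed, NADPH-driven DTNB reduction monitored via TNB absorbance. Enzyme dispensed at 20 nM; compound exposure 15 min at room temperature before reaction start.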
RE007 growth inh = less growth of the S. pombe RE007 Vpr strain; S. pombe RE007 Vpr strain, BacTiter-Glo ATP luminescence, 24 h; Potency, µM (doses to about 92.2 µM), without a hit: at the top dose activity change, negative = less growth, usual class: inhibitors; actives 0.21% (n = 360,000); AID 651644; active = well fitted falling curve with a large enough effect; inconclusive = small, poorly fitted or top-dose-only effect; inactive = no such curve, though single readings can be large or run the other way; note: nearly all actives have a fitted effect of over 50% in size
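Fission yeast strain RE007, carrying one chromosomally integrated HIV-1 vpr copy, was seeded at OD 0.01 in PMG+AL medium with 23 nL pinned compound. After 24 h at 30 °C and 99% humidity, viability was read by BacTiter-Glo luminescence.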
* = called active by the depositor. Unless noted, calls come from the whole dose curve; as a rule, active = well fitted curve in the direction sought with a large enough effect; inconclusive = small, poorly fitted or top-dose-only effect, or another doubt; inactive = no such curve, though single readings can be large; an effect the other way counts as inactive or inconclusive. % is set by controls: 0 for no effect and ±100 for the full control effect; potency is the fitted concentration of half-maximal effect.

`O=C(Nc1nc(-c2ccc(F)c(F)c2)cs1)c1ccc(OCC2CCCO2)cc1` (stereo not drawn) gave FMDV antiviral 2µM*, TbPYK inhibitor -5%, Sm TGR inh -14% and RE007 growth inh 0%.
For Cc1c(N)nc([C@@H](CC(N)=O)NC[C@H](N)C(N)=O)nc1C(=O)N[C@H](C(=O)N[C@@H](C)[C@@H](O)[C@@H](C)C(=O)N[C@H](C(=O)NCCc1nc(-c2nc(C(=O)NCCCN[C@H](C)c3ccccc3)cs2)cs1)[C@H](C)O)[C@@H](O[C@H]1O[C@@H](CO)[C@H](O)[C@@H](O)[C@H]1O[C@H]1O[C@@H](CO)[C@@H](O)[C@H](OC(N)=O)[C@H]1O)c1cnc[nH]1 the results were TbPYK inhibitor -1%.
Screening CN1CCN(Cc2c(O)ccc3c(-c4ccccc4)cc(=O)oc23)CC1 returned FMDV antiviral 11%, TbPYK inhibitor 1%, Sm TGR inh 32µM* and RE007 growth inh -17%.
For CN(C)C(CNC(=O)c1cccc(S(=O)(=O)N2CC3(C)CC2CC(C)(C)C3)c1)c1ccco1 (stereo not drawn) the results were FMDV antiviral -1%, TbPYK inhibitor 1%, Sm TGR inh 25µM* and RE007 growth inh 8%.
COCCCNC(=S)Nc1ccc(C)cc1[N+](=O)[O-] was read as FMDV antiviral 42%, TbPYK inhibitor 3%, Sm TGR inh 45µM* and RE007 growth inh 6%.
Screening COc1ccc(C2C(C(C)=O)=C(C)Nc3ncnn32)cc1 (stereo not drawn) returned FMDV antiviral -1%, TbPYK inhibitor -3%, Sm TGR inh 35µM* and RE007 growth inh 9%.
Screening Cn1c(Br)nc2c1c(=O)n(CC(O)COc1ccccc1)c(=O)n2C (stereo not drawn) returned FMDV antiviral -20%, TbPYK inhibitor 7%, Sm TGR inh 50µM* and RE007 growth inh 6%.
O=C(Nc1ccc2nc3n(c(=O)c2c1)CCCC3)c1cc([N+](=O)[O-])ccc1F was read as FMDV antiviral 20µM*, TbPYK inhibitor 6%, Sm TGR inh -11% and RE007 growth inh -16%.
COc1ccccc1C(OC(=O)c1cccs1)C(=O)NCc1ccco1 (stereo not drawn) was read as FMDV antiviral -30%, TbPYK inhibitor -10%, Sm TGR inh 13µM* and RE007 growth inh 4%.
CCOC(=O)c1cnc2ccc(C(=O)OC)cc2c1NCCN1CCOCC1 was read as TbPYK inhibitor 0%, Sm TGR inh 32µM* and RE007 growth inh -14%.
For CCOC(=O)c1ccc(N2C(=O)c3[nH]nc(-c4ccc(C)cc4)c3C2c2cccc(F)c2)cc1 (stereo not drawn) the results were FMDV antiviral inconclusive, TbPYK inhibitor 4% and Sm TGR inh -4%.
For O=C(c1ccc(F)cc1)C(CN1CCOCC1)c1ccccc1 (stereo not drawn) the results were FMDV antiviral 8.9µM*, TbPYK inhibitor -1%, Sm TGR inh -16% and RE007 growth inh inconclusive.
Screening CS(=O)(=O)c1ncc(Cl)c(C(=O)N2CCN(c3cccc(Cl)c3)CC2)n1 returned FMDV antiviral 18µM*, TbPYK inhibitor -3% and Sm TGR inh 3.5µM*.
COC[C@@H](c1ccc(C(F)(F)F)cc1)N1CCN(C2(C)CCN(C(=O)c3c(C)ncnc3C)CC2)C[C@@H]1C was read as TbPYK inhibitor 0%.
Screening O=C1C(Cl)=C(NCCN2CCOCC2)C(=O)c2ccccc21 returned FMDV antiviral -20%, TbPYK inhibitor -1%, Sm TGR inh inconclusive and RE007 growth inh -14%.
Cc1cccn2c(N)c(-c3ccccc3)nc12 was read as FMDV antiviral 58%, TbPYK inhibitor -4%, Sm TGR inh -7% and RE007 growth inh 2%.
O=C(/C=C/c1cccc([N+](=O)[O-])c1)c1ccc([N+](=O)[O-])o1 was read as FMDV antiviral inconclusive, TbPYK inhibitor -5% and RE007 growth inh 2%.
For COc1ccc(CCC(=O)NCc2ccco2)cc1 the results were FMDV antiviral -15%, TbPYK inhibitor -19%, Sm TGR inh 56µM* and RE007 growth inh 37%.
O=C(c1ccco1)[C@@H]1[C@@H]2C(=O)N(c3ccc(F)cc3)C(=O)[C@@H]2C2c3ccccc3C=CN21 (stereo partly drawn) was read as Sm TGR inh 22µM*.
Cc1cc(OC(=O)c2cc(-c3ccc4c(c3)OCCO4)on2)ccc1Cl was read as FMDV antiviral 3%, TbPYK inhibitor 1% and Sm TGR inh -1%.
Screening Cc1ccc(C(=O)Nc2cccc(-c3nc(CNC(=O)c4cccc(C)c4C)c(C)o3)c2)s1 returned FMDV antiviral -25%.
Screening O=C(O)c1cccc(NC(=O)c2ccc(N3C(=O)c4ccc(C(=O)Nc5cccc(C(=O)O)c5)cc4C3=O)cc2)c1 returned FMDV antiviral -12%, TbPYK inhibitor -4%, Sm TGR inh 4% and RE007 growth inh 7%.
For O=C(Nc1ccc(Cn2cccn2)cc1)c1ccc(COc2ccccc2Br)cc1 the results were FMDV antiviral 14µM*, TbPYK inhibitor 1%, Sm TGR inh 10% and RE007 growth inh -11%.
`CCC(=O)N1CCN(c2ccc(NC(=O)c3cc4ccccc4o3)cc2Cl)CC1` gave FMDV antiviral 8.9µM*, TbPYK inhibitor 4%, Sm TGR inh 6% and RE007 growth inh -13%.
For COc1cc(OC)c(NC(=O)C(Cc2ccccc2)NS(=O)(=O)c2cccc3nsnc23)cc1Cl (stereo not drawn) the results were FMDV antiviral 30%, TbPYK inhibitor 4% and Sm TGR inh 9%.
`CCC1Oc2ccc(C)cc2N(CC(=O)NC2CCCCC2)C1=O` (stereo not drawn) gave FMDV antiviral -2%, TbPYK inhibitor 1%, Sm TGR inh -1% and RE007 growth inh 18%.
COc1cccc(CNC(=O)C(Cc2ccccc2)NS(=O)(=O)c2ccc3c(c2)oc(=O)n3C)c1 (stereo not drawn) was read as FMDV antiviral -6%, TbPYK inhibitor -3% and Sm TGR inh -4%.
For COc1ccccc1C(=O)NCCn1cc(SCc2ccc(C)cc2)c2ccccc21 the results were FMDV antiviral inconclusive, TbPYK inhibitor -8% and Sm TGR inh -7%.
Screening O=C(/C=C/c1ccco1)Nc1ccc2nn(-c3ccccc3)nc2c1 returned FMDV antiviral 9%, TbPYK inhibitor -2%, Sm TGR inh 32µM* and RE007 growth inh 4%.
`O=C(NCCc1ccc(F)cc1)C(=O)NCC1CCCN1S(=O)(=O)c1ccccc1` (stereo not drawn) gave FMDV antiviral 40µM*, TbPYK inhibitor -2%, Sm TGR inh -1% and RE007 growth inh 2%.
CCCOc1ccc(-c2nonc2NC(=O)COc2ccc(C)cc2)cc1OCCC was read as FMDV antiviral 1%, TbPYK inhibitor 1% and Sm TGR inh 11%.
For COC(=O)C1=C(C)N(c2cccc(OC)c2)C(=O)/C1=C\c1ccco1 the results were FMDV antiviral -27%, TbPYK inhibitor 11%, Sm TGR inh 35µM* and RE007 growth inh -1%.
Screening O=C(O)C(c1ccccc1)N1C(=O)/C(=C\c2ccc(-c3ccccc3Cl)o2)SC1=S (stereo not drawn) returned FMDV antiviral inconclusive, TbPYK inhibitor 2%, Sm TGR inh 14µM* and RE007 growth inh -10%.
`Clc1cccc(-n2ncc3c(N4CCN(Cc5ccccc5)CC4)ncnc32)c1` gave FMDV antiviral inconclusive, TbPYK inhibitor -1% and Sm TGR inh 4%.
O=C(CCCN1C(=O)c2cccc3cccc(c23)C1=O)N1CCN(c2ccc(F)cc2)CC1 was read as FMDV antiviral 22µM*, TbPYK inhibitor 0%, Sm TGR inh 8% and RE007 growth inh 3%.
